This is a sample that favours compounds with a hit; in the whole collection about 0.4% have one here.
Rab2A wt mod – modulators of GTP binding to Rab2A wildtype, primary screen, biochemical, dog, bead-based flow cytometry, multiplex | GST-Rab2 wt beads, Bodipy-GTP binding | 190,000 compounds, 0.19% hits | GTP binding activity, % at 10 µM | Ras-related protein Rab-2A (Canis lupus familiaris), P61105;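 active = GTP binding activity at least 20 points away from 100%, either lowered or raised; inconclusive = signal likely due to the compound's own green fluorescence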;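 note: 0% = beads with excess unlabeled GTP and 100% = no-compound control corrected for plate trend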
Cdc42 wt – modulators of GTP binding to wildtype Cdc42, primary screen, biochemical, multiplex bead flow cytometry, Bodipy-GTP. GST-Cdc42 beads; actives lie on both sides. percent activity (GTP binding), % at 10 µM. 190,000 compounds, 0.2% hits. AID 761, 2007;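 active = percent activity GTP binding at least 20 points away from the 100% baseline, either down as inhibitor or up as activator; inconclusive = compound flagged as likely green fluorescent from well-wide comparison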;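 note: median bead fluorescence of bound Bodipy-FL-GTP at 100 nM; 0% = excess unlabeled GTP control and 100% = no compound control; below 100% means less GTP binding so inhibitor and above means activator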
Target sequence (P60953 whole entry, looked up): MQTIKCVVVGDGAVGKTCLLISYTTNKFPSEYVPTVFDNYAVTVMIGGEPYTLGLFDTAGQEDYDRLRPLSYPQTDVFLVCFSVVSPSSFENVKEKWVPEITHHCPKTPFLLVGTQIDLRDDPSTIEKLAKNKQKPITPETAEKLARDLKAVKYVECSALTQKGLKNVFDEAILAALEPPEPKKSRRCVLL
Rac1 wt modul – wildtype Rac1 GTP binding modulators, primary screen, biochemical, GST-Rac1 beads, flow cytometry, multiplex; AID 757, 2007; fluorescent GTP binding; actives lie on both sides; 0 = cold GTP competed, 100 = untreated; GTP binding activity (% of control), % at 10 µM; 190,000 compounds, 0.27% hits; Ras-related C3 botulinum toxin substrate 1 (Homo sapiens), P63000;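 active = GTP binding activity at least 20 points away from the 100% control level, either lower or higher; inconclusive = compound flagged as likely green fluorescent, judged across all proteins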
Rab7 wt modul – modulators of GTP binding to Rab7, primary screen, biochemical, wildtype, multiplex bead flow cytometry. GST-Rab7 beads, fluorescent GTP binding; actives lie on both sides; untreated = 100%, excess cold GTP = 0%. GTP binding activity (percent of control), % at 10 µM. 190,000 compounds, 0.055% hits. AID 758, 2007;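 active = fluorescent GTP binding to Rab7 beads changed by at least 20 points from the 100% baseline, either direction, mostly lower; inconclusive = compound itself probably fluorescent, or too few beads counted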;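 note: median green fluorescence of bound Bodipy-FL-GTP per Rab7 bead population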
HRas wt GTP bind – modulators of GTP binding to HRas wildtype, primary screen, biochemical, bead-based flow cytometry, multiplex | GTPase HRas (Homo sapiens), P01112 | GST-Ras wt beads, Bodipy-FL-GTP binding; actives lie on both sides | GTP binding activity, % at 10 µM | 190,000 compounds, 0.14% hits | AID 759, 2007;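 active = GTP binding activity at least 20% away from the 100% baseline, either lowered as inhibitor or raised as activator; inconclusive = flagged as likely green fluorescent, judged across all proteins in the well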;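 note: 0% = unlabeled GTP competition control and 100% = no-compound control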
Target sequence (P01112 whole entry, looked up): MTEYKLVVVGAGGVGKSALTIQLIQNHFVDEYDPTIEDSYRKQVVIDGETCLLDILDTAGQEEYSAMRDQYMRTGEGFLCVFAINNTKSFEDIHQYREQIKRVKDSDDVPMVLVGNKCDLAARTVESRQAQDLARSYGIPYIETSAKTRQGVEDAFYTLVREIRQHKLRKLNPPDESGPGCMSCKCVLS
Rac1 mut GTP – GTP binding modulators of activated mutant Rac1, primary screen, biochemical, bead-based flow cytometry, multiplex, fluorescent GTP | 190,000 compounds, 0.11% hits | AID 764, 2007 | GST-Rac1 activated beads; actives lie on both sides; 100% means binding = to untreated wells | percent activity (GTP binding), % at 10 µM | Ras-related C3 botulinum toxin substrate 1 (Homo sapiens), P63000;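 active = GTP binding at least 20 percentage points away from the 100% baseline, in either direction, so actives lie on both sides; inconclusive = Compound likely fluorescent itself, or too few beads counted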
The depositor's hits bear a star; ? = inconclusive; / = not tested or not shown; [ ] = remark or other dose.

SMILES	Rab2A wt mod	Cdc42 wt	Rac1 wt modul	Rab7 wt modul	HRas wt GTP bind	Rac1 mut GTP
Cc1cccc(NC(=O)CSc2nc3c([nH]c4ccccc43)c(=O)n2C)c1	101	99	104	115	103	97
Cc1ccc2c(c1)c1nnc(SCC(=O)Nc3cccc(Cl)c3C)nc1n2CC(=O)O	83	82	74*	89	82	83
CN1CCN(S(=O)(=O)c2cccc(C(=O)Nc3sc4c(c3C(N)=O)CCCC4)c2)CC1	77*	79*	72*	85	80	87
O=C(CSCc1ccccc1)Nc1ccc(F)c(F)c1	100	101	103	97	97	100
CC(C)CCNC(=O)Cc1ccc(Nc2nc(=S)[nH]c3ccccc23)cc1	75*	80	73*	96	75*	89
COc1cc2[nH]c(=S)nc(NC3CCCC3)c2cc1OC	60*	58*	51*	74*	60*	70*
O=C(O)c1cccc(-n2cccc2/C=C2/NC(=O)N(c3ccc(Cl)cc3)C2=O)c1	75*	72*	67*	88	82	76*
CC1CN(C(=O)c2cccc(S(=O)(=O)Nc3cc(Cl)ccc3Cl)c2)CC(C)O1 (stereo unspecified)	78*	79*	72*	96	81	83
CN1C(=O)c2ccc(NC(=O)CCS(=O)(=O)c3ccccc3)cc2C1=O	96	96	94	104	95	92
CC(=O)Nc1ccc(N2C(=O)c3ccc(C(=O)Nc4nnc(SCc5ccc(F)cc5)s4)cc3C2=O)cc1	97	97	99	94	73*	93
N#C/C(=C\c1ccc(-c2ccc(C(=O)O)cc2)o1)c1nc2ccccc2[nH]1	77*	78*	71*	87	80	80
O=C(O)c1ccccc1OCCOc1ccccc1	130*[activator]	138*[activator]	157*[activator]	123*[activator]	123*[activator]	132*[activator]
COc1cc(/C=N/NC(=O)Nc2cccc3nsnc23)cc(OC)c1OC	59*	56*	76*	80	58*	75*
O=C(Nc1nccs1)c1ccc(-c2cccc([N+](=O)[O-])c2)o1	84	82	76*	102	84	86
Cc1cccc(-c2nnc3n2N=C(c2ccccc2)CS3)c1	94	88	100	92	95	96
COc1ccc(-n2cccc2/C=C2/NC(=O)N(c3cccc(Cl)c3)C2=O)cc1	100	101	102	104	100	100
COC(=O)c1ccccc1NC(=O)CSCC(=O)Nc1ccccc1OC	95	99	96	76*	95	97
O=C(NCc1n[nH]c(=S)n1-c1ccc(Br)cc1)c1ccc(S(=O)(=O)N2CCOCC2)cc1	97	98	99	97	97	93
CCOC(=O)C(/C(C)=N/NC(=O)C1CC1c1ccccc1)C(C)C (stereo unspecified)	102	100	105	99	101	101
Fc1cccc(Nc2ncnc3[nH]ncc23)c1	88	88	79*	104	87	91
Cc1ccc(NC(=O)Nc2ccnc(-c3cccnc3)n2)cc1	64*	65*	83	87	67*	86
CSc1nc(Cc2ccccc2)cc(=O)[nH]1	120*[activator]	120*[activator]	127*[activator]	111	116	122*[activator]
COc1ccc(-c2nnc3n2N=C(C)CS3)cc1OC	93	95	89	94	93	91
CC(C)c1c(Cl)c(O)c(-c2ccccc2)c(=O)n1-c1ccc(F)cc1	95	94	97	100	99	96

Assay outcomes (PubChem)
